Source: PubChem BioAssay (Tox21)
Inconclusive results are not listed. Active and inactive are the calls of the source. Calls follow the shape of the full dose curve.

Experiment: qHTS assay to identify small molecule agonists or antagonists of the thyroid stimulating hormone receptor (TSHR) signaling pathway - wild type cell line counter screen (AID 1259384)
Details: HEK293 wild type, cAMP HTRF counter-screen, stronger effect = higher value; series mostly up to 92.4 µM
Text: U.S. Tox21 Program National Center for Advancing Translational Sciences [NCATS] NIH Chemical Genomics Center [NCGC] U.S. Environmental Protection Agency [EPA] National Institutes of Environmental Health Sciences [NIEHS] National Toxicology Program [NTP] U.S. Food and Drug Administration [FDA] Tox21 Assay Overview: TSHR is the receptor for thyrotropin (thyroid stimulating hormone or TSH), a member of the glycoprotein hormone family. TSH is released by the anterior pituitary gland and is the main regulator of thyroid gland growth and development. Upon binding circulating thyrotropin, a G-protein signal cascade activates adenylyl cyclase and […] cAMP concentration is increased. cAMP is a key second messenger involved extensively in cellular signal transduction pathways associated with the majority of G-protein coupled receptors (GPCRs). The activation of these GPCRs by neurotransmitters, lipids, nucleotides, peptides and hormones results in the activation or the inhibition of plasma membrane-bound adenylate cyclase through heterotrimeric G-proteins. A cell-based TSHR-Hek293 assay can be used to identify TSHR agonists. To eliminate the false positive compounds identified from screening a cell-based TSHR-Hek293 cell line, cAMP assay in a wild type Hek293 cells was used as a counter screening.
Tox21 Assay Protocol Summary: Hek293 cells (wild type) were dispensed at 800 cells/4 uL/well in 1536-well white plates using a Multidrop dispenser. After the assay plates were incubated at a 37 C/5% CO2 incubator for 18 hrs, 23 nL of compounds dissolved in DMSO, positive controls or DMSO only was transferred to the assay plate by a pin tool, followed by 1 ul medium containing Ro20-1724. After 30 min of incubation at room temperature, 2.5 ul/well of cAMP-d2 and 2.5 ul/well of anti-cAMP-cryptate were added respectively into the assay plates using a Flying Reagent Dispenser. The plates were incubated at room temperature for 1 hr. The fluorescence intensity in the plates was measured using an Envision plate reader. Each test compound was measured at 15 concentrations and in triplicates.
% is scaled to controls: 0 for no effect and ±100 for the full control effect.

Row | Compound | outcome | cAMP activity change
1 | CCCCCC/C=C/C(=O)OC | inactive | 
2 | CCCc1ccc(O)cc1 | inactive | 
3 | CCCC(CC)c1ccccc1 (stereo not given) | inactive | 
4 | CCNC(=O)NCc1cccc(Cl)c1 | inactive | 
5 | OCC1CCC(CO)CC1 (stereo not given) | inactive | 
6 | CC(S)C(C)S (stereo not given) | inactive | 
7 | O=[N+]([O-])c1c(Cl)cc(Cl)cc1Cl | inactive | 
8 | O=C(O)CONC(=O)c1ccccc1 | inactive | 
9 | OC1(c2ccc(Cl)cc2)CCNCC1 | inactive | 
10 | N#Cc1cscn1 | inactive | 
11 | CC(=O)CC(=O)Nc1ccc(C)cc1C | inactive | 
12 | O=C(CN1CCNCC1)NC1CCCCC1 | inactive | 
13 | CCC(=O)Oc1ccc2c(c1)CC[C@@H]1[C@@H]2CC[C@@]2(C)[C@H]1C[C@@H](OC(=O)CC)[C@@H]2OC(=O)CC | inactive | 
14 | CC(N)CCCC(C)(C)O (stereo not given) | inactive | 
15 | CC1(C)Cc2cccc(N)c2O1 | inactive | 
16 | CC(=O)OC1CCCCC1C(C)(C)C (stereo not given) | inactive | 
17 | O=C(O)CNC(=O)CNC(=O)CNC(=O)CSC(=O)c1ccccc1 | inactive | 
18 | CCCCSCCCC | inactive | 
19 | CCCCOCCOC(=O)COc1ccc(Cl)cc1Cl | inactive | 
20 | COCCc1ccccn1 | inactive | 

Row | Compound | outcome | cAMP activity change
21 | COc1nc(N)nc2nc[nH]c12 | inactive | 
22 | C[C@]12CCC(=O)C=C1CC[C@H]1[C@@H]3CC[C@](O)(C(=O)CO)[C@@]3(C)C[C@H](O)[C@@]12F | inactive | 
23 | C/C(=C1\CCOC(=O)S1)N(C=O)Cc1cnc(C)nc1N | inactive | 
24 | CC(C)CCOC(=O)c1ccccc1 | inactive | 
25 | CCCCCCCCCOC(=O)CCCCC(=O)OCCCCCCC | inactive | 
26 | O=C1NC(c2ccccc2)(c2ccccc2)C(=O)N1COP(=O)(O)O | inactive | 
27 | NCc1ccc(S(N)(=O)=O)cc1 | inactive | 
28 | [O]=[Mo](=[O])=[O] |  | -1.05% [at 18.9 µM] (inactive)
29 | CCO | inactive | 
30 | COc1c2occc2c(OC)c2c(=O)cc(C)oc12 | inactive | 
31 | CCCC(=O)Nc1ccc(OCC(O)CNC(C)C)c(C(C)=O)c1 (stereo not given) | inactive | 
32 | CC(C)C[C@@H]1[C@H](c2ccccc2)OC(=O)N1CCCN1CCCCCC1 | inactive | 
33 | COc1ccc(CCO)cc1 | inactive | 
34 | CCC(C)C(C)=O (stereo not given) | inactive | 
35 | CCOCCOCC | inactive | 
36 | CC(C)C1OCCN1CCOC(=O)NCCCCCCNC(=O)OCCN1CCOC1C(C)C (stereo not given) | inactive | 
37 | CC(C)COC(=O)c1ccccc1 | inactive | 
38 | CC12CCC(C1)C(C)(C)C2O (stereo not given) | inactive | 
39 | COC(=O)CCCCC(CCSS/C(CCO)=C(\C)N(C=O)Cc1cnc(C)nc1N)SC(C)=O (stereo not given) | inactive | 
40 | CO/N=C(/C(=O)N[C@@H]1C(=O)N2C(C(=O)[O-])=C(C[n+]3ccn4ncccc43)CS[C@H]12)c1nsc(N)n1 | inactive | 
